Measurements as given in PubChem BioAssay (NCI).
Compounds without any hit were thinned out: in the full panel of roughly 83,000, 20% have a hit.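 Single-concentration screen, 48 h exposure, 96-well plates. Endpoint: percent growth. Below 10 = active.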 A number with no mark means an inactive call. Active and inactive are the calls of the source.

Tested on: A549/ATCC NSCLC
Assay: NCI-60 one-dose screen, 48 h (100 = growth as untreated, 0 = no growth, -100 = all killed)
Details: 10 µM unless noted
Method: Growth inhibition of the A549/ATCC human Non-Small Cell Lung tumor cell line is measured as a screen for anti-cancer activity. Cells are grown in 96 well plates and exposed to the test compound for 48 hours. Compounds are tested at a single concentration, which is 10^-5 M for most compounds. The reported endpoint is percent growth (GI% or GIPRCNT), where numbers from 0 - 100% represent growth inhibition, and numbers from -100% - 0 represent cell death. For example, a value of 40 represents 60% growth inhibition. A value of 0 means no net growth occurred over the course of the experiment. A value of -40 indicates 40% of cells at the beginning of the experiment died by the end of the experiment. A value of -100 means all cells are dead at the end of the experiment.
NCI-60 Human Tumor Cell Lines Screen was performed using the standard one-dose NCI protocol, which is described in more detail at https://dtp.cancer.gov/discovery_development/nci-60/default.htm.
Compounds with GIPRCNT values below 10 were considered active. Activity score was based on GIPRCNT using the following formula: […]
Score is 0 for GIPRCNT values of 100 or above, 50 for GIPRCNT values of 0, and 100 for GIPRCNT values of -100.

Row | Structure (SMILES) | growth
1 | COc1cc(C2CC(=O)Nc3c2c(C)nn3-c2nc3ccccc3[nH]2)cc(OC)c1OC (stereo not given) | 97.7%
2 | OC(c1cccc(C(F)(F)F)c1)c1cnccc1NC1CCCCCC1 (stereo not given) | 53.8%
3 | COc1ccc(N(Cc2cc(OC)c(OC)c(OC)c2)C2OC(=O)c3ccccc32)cc1 (stereo not given) | 23.7%
4 | C=C1CCC2C3(C)COC(C)(C)OC3CCC2(C)C1C/C=C1/C(=O)OCC1OC(C)=O (stereo not given) | 61.7%
5 | CN(C)CCCC(=O)Nc1ccc(Cn2nnc3c2C(=O)c2nnn(Cc4ccc(NC(=O)CCCN(C)C)cc4)c2C3=O)cc1 | 91.9%
6 | C=CC[N+]1(CC)CCN=C1CCCCCCCCCCCCCCCCC (stereo not given) | -92.9% (active)
7 | O=C1C=CC(=O)c2c1nc1n2CCCC1 | 41.6%
8 | CCN(CC)CCCNc1cc(OC)cc2nc3cc(Cl)ccc3nc12 | -52.4% (active)
9 | CCCCCCCCCCCCCCCC(=O)OCC1OC(n2cnc3c(=S)nc(N)[nH]c32)C(OC(=O)CCCCCCCCCCCCCCC)C1OC(=O)CCCCCCCCCCCCCCC (stereo not given) | 74.3%
10 | CSc1nc(NCCO)c(C#N)c(-c2cccc(N)c2)n1 | 100%
11 | Cc1sc2nc3[nH]/c(=C\c4ccc(Cl)cc4)c(=O)n3c(=O)c2c1C | 94.1%
12 | OCCNCCNc1c2ccccc2nc2ccccc12 | 98.2%
13 | O=C([C@@H](COCc1ccccc1)N1C(=O)[C@@H](N2C(=O)OC[C@@H]2c2ccccc2)[C@H]1/C=C/c1ccccc1)N1CCC(CCN2CCCCC2)CC1 | 75.4%
14 | O=c1c(/C=C/c2ccco2)nnc(SCCN2CCOCC2)n1/N=C/c1ccc([N+](=O)[O-])cc1 | 99.4%
15 | CCN1CCN(Cc2ccc(NC(=O)Nc3nc4ccc(Oc5ccnc(C(=O)NC)c5)cc4s3)cc2C(F)(F)F)CC1 | -41.7% (active)
16 | CNC(=O)c1cc(Oc2ccc3nc(NC(=O)Nc4ccc(CN5CCOCC5)c(C(F)(F)F)c4)sc3c2)ccn1 | 20.9%
17 | CCN(C(=O)CN1CCN(c2cc3c(cc2F)c(=O)c(C(=O)O)cn3C2CC2)CC1)c1nc(-c2ccc(OC)cc2)cs1 | 11.4%
18 | CN1CCN(Cc2ccc(NC(=O)c3cncc(C#Cc4cncc5nccnc45)c3)cc2C(F)(F)F)CC1 | 70.8%
19 | O=C(CCN1CCOCC1)Nc1ccc(Cn2nnc3c2C(=O)c2nnn(Cc4ccc(NC(=O)CCN5CCOCC5)cc4)c2C3=O)cc1 | 84.8%
20 | CCOc1ccc(Nc2nc(-c3c(C)nc4ncccn34)cs2)cc1 | 22.4%

Row | Structure (SMILES) | growth
21 | Nc1cc2ccncc2c2ccccc12 | 89.4%
22 | O=C(COCc1c(-c2ccccc2)no[n+]1[O-])Nc1ccc(C(=O)/C=C/c2ccc3c(c2)OCO3)cc1 | 85.4%
23 | Nc1ccc(N2CCOCC2)cc1 | 110%
24 | O=C(NCc1cccc(C(F)(F)F)c1)[C@H](CCC(=O)N1CCN(C2CCCCC2)CC1)N1C(=O)[C@@H](N2C(=O)OC[C@@H]2c2ccccc2)[C@H]1/C(Cl)=C/c1ccccc1 | 37.7%
25 | CC#Cc1nc2ccccc2c(=O)[nH]1 | 72.2%
26 | NCc1cn2cc(Cl)sc2n1 | 92.9%
27 | C/C(=C(/c1ccc(O)cc1)c1ccc(OCCN(C)C)cc1)c1ccccc1 | 72.4%
28 | CCOC(=O)c1cnc2ccc(OC)cc2c1Nc1cccc(S(=O)(=O)NC)c1 | 103%
29 | Cc1nc2sc(C(=O)Nc3cccc4c3OCCO4)c(N)c2cc1C(C)O (stereo not given) | 49.9%
30 | O=C(/C=C\c1cccc([N+](=O)[O-])c1)c1ccccc1 | 92.9%
31 | N#Cc1ccc(NC(=O)Nc2ccc(Cc3ccc(NC(=O)Nc4ccc(C#N)cc4)cc3)cc2)cc1 | 41.3%
32 | CCOC(=S)SCc1ccc(Cl)cc1 | 80.4%
33 | CCCCN(CCCC)CCC(C)(O)c1cc2ccccc2c2ccccc12 (stereo not given) | 83.5%
34 | COc1cc(NCCCCN=C(N)N)c2ncccc2c1 | 86.8%
35 | CCN(CC)c1ccc(CNc2cc(C)nc3ccc(OC)cc23)cc1 | 70.2%
36 | CCN(CC)CCCCNc1ccc(NCCCCN(CC)CC)c2c1C(=O)c1ccccc1C2=O | 56.6%
37 | C[C@@H]1CC[C@@H]2[C@@H]1[C@H](OC(=O)/C=C/c1ccccc1)[C@]1(C3CCCCC3)C[C@@H](OC(=O)CO)[C@@]2(C)O1 | 53.1%
38 | COc1c2ccccc2c(OC)c2[nH]c(=O)ccc12 | -34.2% (active)
39 | COc1ccc2nc(NC(=O)c3cccnc3Nc3cc(OC)c(OC)c(OC)c3)sc2c1 | -32.2% (active)
40 | CC/C(=C(\c1ccccc1)c1ccc(OCCNC)cc1)c1ccccc1 | -39.2% (active)
